Assay: viability profiling in RPMI8226 myeloma cells – cell-based, resazurin fluorescence, basal, 24 h, PK04 Diversity Set, profiling panel (AID 1180);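 also: RPMI8826 multiple myeloma cell line at 5000 cells per well; test concentration not given here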
Settings: higher = more signal

Row | SMILES | z-score
1 | O=C1CCCC=C1C(O)C1CCCCC1 (stereo not drawn) | 0.289
2 | COC(=O)CC=C[C@@H](C)[C@@H](C=NOC[C@@H](C)[C@H](OCc1ccccc1)C(C)C)OC | -0.286
3 | COC(=O)[C@H](C)NC(=O)CC=C[C@@H](C)[C@@H]1C=C[C@H](O)[C@@H](CO)O1 | -0.845
4 | C[C@@H](c1ccccc1)N1C(=O)[C@H]2[C@H]3[C@H](O)[C@H](O)CC(=NOCc4ccccc4)[C@@H]3CC[C@H]2C1=O | -0.181
5 | O=C1[C@H]2[C@H]3[C@H](O)[C@H](O)CC(=NOC[C@@H](O)COCc4ccco4)[C@@H]3CC[C@H]2C(=O)N1Cc1ccc2c(c1)OCO2 | 0.501
6 | CCCNC(=O)OC[C@H]1O[C@H](CCON=C2C[C@@H](O)[C@@H](O)[C@@H]3[C@@H]4C(=O)N(CC)C(=O)[C@@H]4CC[C@@H]23)C=C[C@@H]1Oc1ccc(OC)cc1 | -1.02
7 | CC(C)CON=C1C[C@@H](O)[C@@H](O)[C@@H]2[C@@H]3C(=O)N(Cc4ccc5c(c4)OCO5)C(=O)[C@@H]3CC[C@@H]12 | -0.0253
8 | COc1ccc(COC(=O)NN=C2C[C@@H](O)[C@@H](O)[C@@H]3[C@@H]4C(=O)N([C@@H](C)c5ccccc5)C(=O)[C@@H]4CC[C@@H]23)cc1 | -0.521
9 | C[C@@H]1CC[C@H]2C(=O)N3[C@@H](CC[C@@H](C)[C@@H]3c3ccc(Br)cc3)C(=O)N2[C@H]1c1ccc(Br)cc1 | 0.102
10 | CCOC(=O)CCN1C(=O)[C@H]2[C@H]3[C@H](O)[C@H](O)CC(=O)[C@@H]3CC[C@H]2C1=O | 0.651
11 | COC(=O)[C@H](CCSC)NC(=O)CC=C[C@@H](C)CO | 0.475
12 | CCOC(=O)[C@H](Cc1ccccc1)NC(=O)CCC1CC(OC(=O)NCc2cccc3ccccc23)CC2(CCCC(COC(=O)NCCOc3ccccc3)O2)O1 (stereo partly drawn) | 1.02
13 | COc1ccc(COC(=O)NN=C2C[C@@H](O)[C@@H](O)[C@@H]3[C@@H]4C(=O)N(c5cccc(Oc6ccccc6)c5)C(=O)[C@@H]4CC[C@H]23)cc1 | 0.487
14 | COc1ccc(OC[C@@H]2CC3[C@@H](c4ccc(Br)cc4)[C@H](C)CC[C@H]3C(=O)O2)cc1 (stereo partly drawn) | 1.04
15 | COC(=O)[C@H](C)NC(=O)CCC1CC(OC(=O)NCc2cccc3ccccc23)CC2(CCCC(COC(=O)NCCc3ccccc3OC)O2)O1 (stereo partly drawn) | -0.472
16 | COc1ccc(OC[C@@H](CO)OC)cc1 | 0.421
17 | COc1ccc(COC(=O)NN=C2C[C@@H](O)[C@@H](O)[C@@H]3[C@@H]4C(=O)N(C[C@@H]5CCCO5)C(=O)[C@@H]4CC[C@@H]23)cc1 | 0.115
18 | CCOC(=O)[C@H](CC(C)C)NC(=O)CCC1CC(OC(=O)NCc2ccc3c(c2)OCO3)CC2(CCCC(COC(=O)NCCOc3ccccc3)O2)O1 (stereo partly drawn) | 0.632
19 | C=CC[C@@H]1C=C[C@H](ON=C(C)CCN2CCCCc3nc(C)c(C)cc32)[C@@H](CO)O1 | -0.103
20 | C[C@@H](c1ccccc1)N1C(=O)[C@H]2[C@H]3[C@H](O)[C@H](O)CC(=NOC[C@@H](O)COCc4ccco4)[C@H]3CC[C@H]2C1=O | 0.0536
21 | COc1ccc(O[C@H]2C=C[C@@H](C#Cc3ccccc3)O[C@@H]2CO)cc1 | -0.021
22 | COC(=O)[C@@H]1CC[C@H](C)[C@@H](c2ccc(Br)cc2)N1C[C@@H](O)CN=[N+]=[N-] | -0.0718
23 | CC(C)=CCCC(C)=CCON=C1C[C@@H](O)[C@@H](O)[C@@H]2[C@@H]3C(=O)N(Cc4ccc5c(c4)OCO5)C(=O)[C@@H]3CC[C@@H]12 | 0.354

Reference: PubChem BioAssay
